Screens (PubChem BioAssay)
This excerpt belongs to a sample that is enriched for hits.
KDM5B inh: inhibitors of human KDM5B histone demethylase. Q9UGL1. KDM5B demethylase, FDH-coupled NADH fluorescence (FDH is formaldehyde dehydrogenase). Potency, µM (doses to about 57.7 µM), hits mostly inhibitors. 220,000 tested, 2.6% active. AID 1347165; active = well fitted inhibition curve with a large enough effect; note: 0% is about no effect; nearly all actives have a fitted effect of over 70% in size
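Measured: NADH fluorescence change, 30 min, RT. System: KDM5BΔAP 200 nM final, H3K4me3 peptide, α-KG, Fe(II), ascorbate, NAD⁺ plus FDH, pH 7.5 HEPES. Compounds: titrated, 10 min pre-incubation with enzyme.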
Starred values were filed as active, the others as inactive. Potency is the fitted concentration of half-maximal effect.

Results for Cc1ccc(S(=O)(=O)[C@H]2CS(=O)(=O)C[C@@H]2NCCc2ccc(Cl)cc2)cc1 ?
KDM5B inh: inactive

How did Cc1ccc2[nH]c(C)c(CC(=O)N(C)CCC#N)c2c1 do in these assays?
KDM5B inh: inactive

What do the screens show for `Fc1ccc(CN2Cc3[nH]cnc3C[C@H]2c2nc(-c3ccccc3)no2)cc1`?
KDM5B inh: inactive

How did COc1cccc(CN2CCc3nc(C4CC4)nc(-c4ccc(O)cc4)c3C2)c1 do in these assays?
KDM5B inh: inactive

Results for COc1ncccc1-c1cc2c(ccn2CC2CCN([S+](C)(=O)[O-])CC2)c(N2CCOCC2)n1 ?
KDM5B inh: inactive

What do the screens show for `Cc1ccc(NC(=S)NNC(=O)c2csc(C)c2)cc1`?
KDM5B inh: inactive

How did COCCOc1ccnc(-c2noc([C@@H]3CCCN3C3CCN(C(C)=O)CC3)n2)c1 do in these assays?
KDM5B inh: inactive

Results for O=C(O)CSCC(=O)N[C@H]1CO[C@H]2[C@@H]1OC[C@@H]2Nc1nccc(-c2cccc(F)c2)n1 ?
KDM5B inh: 25µM*

Results for CCNC(=O)c1coc(COc2ccc3c(c2)C(c2cccc(F)c2)N(C(=O)C(C)C)CC3)n1 (centres undefined) ?
KDM5B inh: inactive

Results for FC(F)(F)c1ccc(-c2cnc([C@@H]3COCCN3Cc3ccncc3)[nH]2)cc1 ?
KDM5B inh: inactive

How did O=C(O)CCCNC(=O)c1cc(-c2ccccc2)nc2ccccc12 do in these assays?
KDM5B inh: inactive

How did NC1CCc2nn(CC(=O)NCc3ccc4c(c3)OCO4)c(=O)n2CC1 (centres undefined) do in these assays?
KDM5B inh: 10µM*

What do the screens show for `COc1nccnc1NC1CCN(C(=O)COc2ccc(C)cc2)CC1`?
KDM5B inh: 28µM*

Results for COCCCNc1ncccc1-c1cc(-c2ccccc2)nc2c(C)noc12 ?
KDM5B inh: 40µM*

Results for CCN(CC)CC1CCN(CC(=O)OC)CC1 ?
KDM5B inh: inactive

Results for O=C(c1ccccc1F)N1CCC2(CC1)NCCc1c2[nH]c2ccccc12 ?
KDM5B inh: inactive

How did COC(=O)c1cc(S(=O)(=O)N(C)CC(=O)N2CCN(c3ccccc3F)CC2)cn1C do in these assays?
KDM5B inh: inactive

How did CC(CO)NC(=O)CSc1nc(-c2ccccc2)c(-c2ccccc2)o1 (centres undefined) do in these assays?
KDM5B inh: inactive

What do the screens show for `CN(c1ccccc1)c1ccc2ncn(C3CC3)c(=O)c2n1`?
KDM5B inh: inactive

How did CS(=O)(=O)N1CCN(C(C(=O)O)c2c[nH]c3cc(F)ccc23)CC1 (centres undefined) do in these assays?
KDM5B inh: inactive

Results for Cc1ccc(CN2CCCCCNC(=O)CC2c2ccccc2)o1 (centres undefined) ?
KDM5B inh: 28µM*

Results for Cc1nnc(SCC(=O)c2ccc(F)c(F)c2)n1Cc1ccccc1 ?
KDM5B inh: inactive

What do the screens show for `O=C(C1CCCCC1)N1CCC(Cc2ccccc2)(C(=O)O)CC1`?
KDM5B inh: inactive

What do the screens show for `O=C(NCC1CCCO1)c1ccc2oc(-c3ccc(C(F)(F)F)cc3)nc2c1` (centres undefined)?
KDM5B inh: 25µM*

Results for O=C1NC2(CCN(Cc3ccc(C(F)(F)F)cc3)CC2)COc2ccccc21 ?
KDM5B inh: inactive

How did COc1ccccc1CN1CCNc2cc(Nc3ccccc3)ncc2C1 do in these assays?
KDM5B inh: inactive

What do the screens show for `C=CCNC(=O)c1nn(Cc2ccccc2)c(=O)c2ccccc12`?
KDM5B inh: inactive

Results for CC(C)COc1cc(=O)n2c(c1C(=O)NCc1ccc(C(F)(F)F)cc1)CCCCC2 ?
KDM5B inh: inactive

What do the screens show for `O=C1COc2ccc(-c3cc(F)cc(F)c3)nc2CN1Cc1ccccc1`?
KDM5B inh: 32µM*

What do the screens show for `Cc1cccc(C(=O)Nc2nnc(C3CC(=O)N(c4cc(C)cc(C)c4)C3)s2)c1` (centres undefined)?
KDM5B inh: inactive

What do the screens show for `Cc1ccc(CNC(=O)c2ccc(Cl)c(-n3c(C)nc4cccnc43)c2)cc1`?
KDM5B inh: inactive

How did COc1cc(C)c(C)cc1S(=O)(=O)Nc1ccc2c(c1)N(C(=O)c1cccnc1)CC2 do in these assays?
KDM5B inh: inactive

How did CSc1nnc(-c2ccccc2NC(=O)c2ccc(C)c(S(=O)(=O)N3CCCC3)c2)o1 do in these assays?
KDM5B inh: inactive

What do the screens show for `CCc1ccc(C(=O)NCCn2ccn3nc(-c4ccc(F)cc4)cc3c2=O)cc1`?
KDM5B inh: inactive

How did O=C(N[C@H]1C[C@H]2C(=O)NC[C@@H](CCC(=O)N3CCN(c4ccccn4)CC3)N2C1)C1CC1 do in these assays?
KDM5B inh: 32µM*

How did Cc1nc(-c2cccc(NC(=O)N3CCCC3c3c(C)noc3C)c2)cs1 (centres undefined) do in these assays?
KDM5B inh: inactive

How did O=C(Cn1ccn2nc(-c3ccccc3)c(CO)c2c1=O)NCCCc1ccccc1 do in these assays?
KDM5B inh: inactive

How did Cc1ccc(OCC(=O)N[C@@H]2CCOC[C@H]2Oc2cccc(F)c2)cc1C do in these assays?
KDM5B inh: inactive

What do the screens show for `O=C(OC/C=C/c1ccccc1)C1=NN(C2CCS(=O)(=O)C2)C(=O)CC1` (centres undefined)?
KDM5B inh: inactive

How did COc1ccccc1-c1[nH]nc2ncc(C(=O)NCc3ccccc3)nc12 do in these assays?
KDM5B inh: 32µM*

Results for CCNC(=O)N[C@H]1CO[C@H]2[C@@H]1OC[C@@H]2Nc1nccc(-c2ccc(OC)cc2)n1 ?
KDM5B inh: 28µM*

What do the screens show for `COCc1ccc2c(c1)c(OC(C)(C)C(=O)N1CCOCC1)nn2Cc1cccnc1`?
KDM5B inh: inactive

What do the screens show for `CSc1ccc(-c2nc3c([nH]2)CC(C)(C)CNC3=O)cc1`?
KDM5B inh: 28µM*

What do the screens show for `Cc1ccc(C(=O)c2cc3ccccc3o2)c(C)c1`?
KDM5B inh: inactive

What do the screens show for `COC[C@@H]1CN(C(=O)CCc2c(C)n[nH]c2C)C[C@H]1c1ccncc1`?
KDM5B inh: inactive

Results for CCc1ccc(N2CC(c3noc(-c4ccccc4F)n3)CC2=O)cc1 (centres undefined) ?
KDM5B inh: inactive

How did CCC(=O)N1CCCC1Cc1ccccc1 (centres undefined) do in these assays?
KDM5B inh: inactive

Results for COc1ccc(Oc2c(C)oc3cc(OCC(=O)NC4CC4)ccc3c2=O)cc1 ?
KDM5B inh: inactive

What do the screens show for `O=C(NCC1(COc2cccnc2)C[C@@H](O)[C@@H](O)C1)C1CC1` (some centres undefined)?
KDM5B inh: inactive

Results for CC1CCC(NC(=O)c2ccc3ccccc3n2)CC1 (centres undefined) ?
KDM5B inh: inactive

Results for COc1ccccc1CNC(=O)[C@@H]1Cc2c[nH]c3cccc(c23)[C@H](CC(C)C)N1 ?
KDM5B inh: inactive

What do the screens show for `CC(Sc1nnc(-c2ccco2)n1C(C)C)C(=O)Nc1nccs1` (centres undefined)?
KDM5B inh: inactive

What do the screens show for `CS(=O)(=O)c1ccc(OC[C@H]2C[C@@H](NC(=O)c3cncnc3)[C@H](O)[C@@H]2O)cc1`?
KDM5B inh: inactive

Results for Cc1cccc(OCCc2noc(C3CCCCN3Cc3cccnc3)n2)c1 (centres undefined) ?
KDM5B inh: inactive

What do the screens show for `Cc1ccccc1-c1noc(-c2ccc(NC(C)c3cnn(C)c3)nc2)n1` (centres undefined)?
KDM5B inh: 28µM*

Results for O=C(Cc1ccccc1)N1CCC[C@H]1c1nc(-c2ccccc2)no1 ?
KDM5B inh: inactive

What do the screens show for `O=C(/C=C/c1cccc2ccccc12)c1cccs1`?
KDM5B inh: inactive
